Screens deposited in PubChem by several laboratories.
HIF-2a block – HIF-2a reporter inhibitors, primary screen, luminescence, 786-0 RCC cells | 786-0 RCC cells HIF-2a reporter, luciferase luminescence, overnight | inhibition, % at 18.8 µM | 0.72% of 360,000 active;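 active means inhibition of the luminescence signal of 40% or more relative to plate controls, in a single-dose primary screen at 18.75 µM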
Shn3 3UTR inh – reduction of Shn3 3'UTR firefly luciferase signal, primary screen, Schnurri-3 inhibitor project, cell-based, Clone20 osteoblasts, set 2. inhibition, % at 12.5 µM. 0.52% of 360,000 active. AID 588674, 2011. Clone20 osteoblast Shn3 3'UTR firefly luciferase, 24 h;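 active means mean inhibition of at least 75% with every replicate also reaching 75%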;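 further: 0% = median of neutral control wells and 100% = pilot-screen positive control compound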
MITF TRPM1 inh – inhibitors of MITF-dependent TRPM1 promoter reporter, primary screen, cell-based, SK-MEL-5, single point, luciferase; AID 488899, 2010; SK-MEL-5 TRPM1 promoter luciferase, 24 h; inhibition, % at 12.5 µM; 0.83% of 330,000 active;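 active means mean inhibition across replicates of 60% or more, whatever share of single replicates reaches that level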
KKLEB tox – cytotoxicity in KKLEB CF airway cells, primary screen, cytotoxicity control for CF NF-kB inhibitor project, cell-based, uHTS, fluorescence assay plates; KKLEB CF airway cells viability, ATPlite luminescence, overnight; stronger effect = lower value; cells stimulated with P. aeruginosa culture filtrate; activity change (cytotoxicity), % at 5 µM; 0.36% of 360,000 active; AID 602141, 2011;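 active means corrected activity change at or below -50% at 5 µM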
Peg3 prom inh-1 – Peg3 promoter-driven luciferase inhibitors, primary screen, cell-based, HeLa, luciferase luminescence. HeLa PEG-Prom luciferase reporter, overnight. inhibition, % at 20 µM. 1.7% of 360,000 active. AID 588405, 2011;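 active means inhibition of at least 50% at 20 µM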
CF NFkB block – inhibitors of PAF-induced NF-kB signaling, primary screen, cell-based, GFP fluorescence, uHTS; KKLEB NF-kB-GFP reporter, GFP fluorescence overnight; inhibition, % at 5 µM; 0.86% of 360,000 active; AID 588850, 2011;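 active means at least 50% inhibition at 5 µM, scaled per plate between neutral and stimulator controls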;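 further: PAF is a Pseudomonas aeruginosa culture filtrate used as stimulus; plate controls were PAF-stimulated DMSO wells for no effect and unstimulated DMSO wells for full effect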
Peg3 prom inh-2 – Peg3 promoter reporter inhibitors, retest, confirmation, cell-based, HeLa, luciferase reporter, single concentration; 84% of 1,300 active; HeLa PEG-Prom luciferase reporter, luminescence, overnight; inhibition, % at 20 µM; shares compounds with Peg3 prom inh-1;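 active means at 20 µM dose, 40% or more inhibition averaged across four replicates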
An asterisk follows results filed as active; ? = inconclusive; · = no result shown; ! = a repeat was not active. Most compounds without a hit are left out; they make up all but 2.7% or so of the library.

SMILES	HIF-2a block	Shn3 3UTR inh	MITF TRPM1 inh	KKLEB tox	Peg3 prom inh-1	CF NFkB block	Peg3 prom inh-2
CCOc1ccc2[nH]c3c(N4CCc5ccccc5C4)ncnc3c2c1	-24.5	4.0	·	-1.9	34.4	2.4	·
COc1cc(NC(=O)c2nccn2C)cc(C(=O)Nc2cccc(C(F)(F)F)c2)c1	-24.2	12.2	36.0	-6.6	53.3*!	8.1	33.2
Cc1ccc(Oc2ccc(NC(=O)Cn3ccsc3=N)cc2)cc1	13.9	-17.7	14.8	-5.8	53.0*	4.4	20.6
O=C(c1cccc(NS(=O)(=O)c2ccccc2)c1)N1CCCC1	9.7	-3.3	1.5	11.6	-1.1	-18.1	·
Cc1ccc(C(C(=O)NCc2ccco2)N(C(=O)CNC(=O)c2cccs2)c2c(C)cccc2C)cc1 (centres undefined)	19.8	31.1	12.8	-5.2	65.6*	0.4	23.0
COCCn1c(SCC(=O)NCCCN2CCCC2=O)nc2sc3c(c2c1=O)CCCC3	4.8	11.5	2.0	-14.0	-0.4	4.5	·
Cc1c([N+](=O)[O-])cc(N2C(=O)C=CC2=O)cc1[N+](=O)[O-]	21.3	20.6	50.0	-1.4	105.1*	3.1	98.3*
Cc1cc(Br)ccc1NC(=O)CNC(=O)CSc1nccn1C	4.8	2.0	-1.8	-6.7	1.3	2.0	·
Cc1cc(SCC(=O)OC(C)C(=O)N(C)c2ccccc2)nc2ccccc12 (centres undefined)	15.6	-48.0	-9.6	0.6	31.8	-0.9	·
COc1ccc(Cl)cc1N(CC(=O)N1CCCC1)S(C)(=O)=O	23.5	-17.2	-5.0	-9.3	13.2	-5.5	·
COc1ccc(CN2CCNC(=O)C2CC(=O)NCCc2nc(C)c(C)s2)cc1C (centres undefined)	-7.0	5.2	10.2	-13.6	-5.6	19.0	·
CCOc1ccc2c(ccc(/C=C/c3cc(C)c4cccnc4c3O)[n+]2C)c1	25.7	86.8*	74.5*	-5.1	100.8*	43.0	84.1*
CCCCCCCC(=O)NNC(=O)Cc1ccccc1	-4.8	2.3	10.6	8.1	2.2	-19.0	·
Cc1ccc(C(=O)N(C)CC(=O)Nc2cccc(C)c2C)o1	9.8	-0.4	-5.1	12.5	2.2	-17.4	·
COc1cccc(/C=N/NC(=O)c2ccc(-c3ccccc3)cc2)c1O	12.0	91.2*	69.0*	2.1	55.4*	2.1	69.0*
Cn1c(COc2ccc(Cl)cc2Cl)nnc1SCC(=O)NCC1CCCO1 (centres undefined)	6.2	-2.3	-2.3	9.1	18.8	4.2	·
CC(=O)Nc1ccc(Nc2nc(C)c([N+](=O)[O-])c(Nc3ccccc3)n2)cc1	28.1	49.0	42.8	-8.0	63.9*	9.6	56.1*
CCC(C)n1cnc2c(c1=O)c1nc3ccccc3nc1n2-c1ccc2c(c1)OCCO2 (centres undefined)	-6.8	28.4	-8.3	-16.8	56.0*	9.4	18.3
COc1ccc(NS(=O)(=O)c2cc(C(=O)NNC(=O)c3ccncc3)ccc2OC)c(OC)c1	17.4	-10.5	·	-6.2	0.5	12.6	·
C[C@@H](C(=O)Nc1ccc2c(c1)OCO2)n1c(=O)[nH]c2ccccc2c1=O	-6.7	-14.9	9.3	1.5	-23.8	-6.2	·
C[C@@]12C(=O)Nc3cc(Cl)ccc3C(=O)N1[C@H]1c3cc(Cl)ccc3OC[C@@H]1[C@@H]2c1ccccc1	-5.6	26.8	-4.3	-36.8	55.5*	24.1	56.6*
CCOC(=O)N1CCN(C(=O)c2ccc3c(=O)n(Cc4ccc(Cl)cc4)c(=S)[nH]c3c2)CC1	7.4	-0.7	-7.4	-8.1	25.8	-17.2	·
CN(C)c1ccc(N=Nc2nc3ccccc3n2C)cc1	16.9	·	?	-82.3*	103.5*	-18.9	87.5*
CCOc1cccc(C(=O)Nc2ccc(NC(=O)c3cc4ccccc4o3)c(OC)c2)c1	9.8	5.0	26.8	1.4	29.1	32.9	·
CCOc1cccc2sc(N(CCCN(C)C)C(=O)c3ccc(S(=O)(=O)N(CC)Cc4ccccc4)cc3)nc12	-4.6	9.6	56.9	-16.0	94.9*	9.1	97.4*
SMILES	HIF-2a block	Shn3 3UTR inh	MITF TRPM1 inh	KKLEB tox	Peg3 prom inh-1	CF NFkB block	Peg3 prom inh-2
CC(=O)c1ccc(NS(=O)(=O)c2ccc3c(c2)CCC(=O)N3)cc1	4.7	3.6	-1.6	-23.5	14.2	4.9	·
Cc1ccc(-c2nn3c(-c4ccco4)nnc3c3ccccc23)cc1S(=O)(=O)NCC1CCCO1 (centres undefined)	5.0	22.3	4.5	-5.5	55.8*	-112.7	31.8
CCN(C(=O)CCS(=O)(=O)c1cccc2nonc12)c1ccc(F)cc1	6.8	15.2	-3.7	-18.7	-4.4	3.8	·
CCOc1ccc(CCNC(=O)C(C)N2C(=O)CC(C)(C)Sc3ccccc32)cc1 (centres undefined)	9.8	20.3	5.5	5.3	14.8	-4.7	·
COc1ccc(C(=O)NC(CCSC)C(=O)NC2CC2)cc1 (centres undefined)	3.0	1.3	-8.3	1.2	8.4	9.8	·
O=S(=O)(c1ccc(Cl)cc1)N1CCN(Cc2ccc(O)c3ncccc23)CC1	7.7	87.7*	64.0*	-2.2	52.5*	5.6	56.2*
Nc1cc(N)nc(SCC(=O)Nc2cc(S(=O)(=O)N3CCOCC3)ccc2Cl)n1	13.7	0.6	0.8	-12.1	1.6	-6.2	·
COc1ccc(C(NC(=O)C(C)C)c2ccc3cccnc3c2O)cc1 (centres undefined)	22.6	94.8*	76.3*	-9.3	60.7*	3.3	65.9*
c1ccc(-n2ncc3c(N4CCCCC4)ncnc32)cc1	15.2	9.4	16.1	-37.3	-2.6	-18.7	·
COc1cc(NC(=O)c2c(F)c(F)c(F)c(F)c2F)c(OC)cc1Cl	24.4	16.8	39.5	13.8	69.5*	-14.0	53.1*
O=C(CCSc1nc2ccccc2s1)N/N=C/c1c(O)ccc2ccccc12	15.1	86.7*	41.4	1.3	53.8*	10.3	59.1*
COc1ccc(C(=O)NC(=O)Nc2cc(C)ccn2)cc1	-24.4	23.7	70.2*	-54.9*	72.4*	6.6	38.0
Cc1ccc2sc(N(CCCN(C)C)C(=O)c3ccc(S(=O)(=O)N4CCc5ccccc5C4)cc3)nc2c1C	26.7	37.5	64.6*	-46.9	59.5*	-14.9	57.1*
CCOC(=O)c1c(NC(=O)c2ccc(S(=O)(=O)N3CCOCC3)cc2)sc2c1CC(C)(C)NC2(C)C	13.4	-10.2	0.9	-12.7	53.4*	28.5	9.3
CCCCN1C(=O)C(CC(=O)NCc2cccs2)CC(C(=O)N(C(C)C)C(C)C)=C1C (centres undefined)	10.3	-1.7	·	2.8	16.5	4.0	·
CC1(Cc2ccc(Cl)c(Cl)c2)C(=O)Nc2ccc(S(=O)(=O)NC3CCCCC3)cc21 (centres undefined)	0.2	24.0	·	-7.6	69.4*	30.1	68.2*
COc1cccc(-c2cc(C(=O)N3CCN(C(=O)c4ccco4)CC3)on2)c1	-14.7	-4.5	7.5	3.2	-23.2	-9.9	·
N/C(=N\OC(=O)c1ccc(Cl)cc1Cl)c1ccccn1	39.4	63.3	33.0	-67.5*	68.3*	-11.8	12.0
